Compound activity: PubChem, University of Kansas High Throughput Screening Laboratory
mHTT CaM bind: mutant huntingtin-calmodulin interaction inhibitors – biochemical, AlphaScreen, primary screen. P42858. AlphaScreen His-mHTT/GST-CaM binding, luminescence. inhibition, % at 15 µM. 190,000 tested, 3.6% active. AID 1671202, 2021
Pf apPOL block: Pf-apPOL inhibitors, biochemical, fluorescence; 210,000 tested, 0.25% active; inhibition, % at 10 µM; AID 1794808, 2022; Recombinant Pf-apPOL, molecular beacon fluorescence, 1.5 h
Each line names hits and unclear results; the compound was inactive in the other large screens; ! = not active in a repeat. Sampled rows, rich in hits. Any-hit rate of the full collection: about 3.5%. No stated cut-off is given here; in the data, active means inhibition above about 50%; inactive means the rest.

Cc1nn(S(=O)(=O)c2ccccc2[N+](=O)[O-])c(C)c1Sc1ccccc1	none
O=C1[C@H]2CCC=C[C@H]2[C@H](c2cccc(Br)c2)N1Cc1ccccc1	mHTT CaM bind 66
Cc1ccc(N2NC(=O)/C(=C\c3ccc(Br)cc3)C2=O)cc1C	none
CC(=O)Nc1ccc(NS(=O)(=O)c2ccc3[nH]c(=O)sc3c2)cc1	none
Cc1ccc(NC(=O)N2CCn3cccc3C2Cc2ccccc2)cc1 (stereo unspecified)	none
CSCCC(C(=O)Nc1ccc(Cl)cc1)N1C(=O)c2ccccc2C1=O (stereo unspecified)	none
CC1=CC(=O)C=C(C)C1=NS(=O)(=O)c1ccccc1	none
CN(c1ccsc1C(=O)Nc1ccc2c(c1)OCCO2)S(=O)(=O)c1ccccc1	none
O=S(=O)(Nc1ccccn1)c1ccc(Cl)cc1	none
Cc1cc(Cl)ccc1OCC(O)CNC(C)c1ccccc1 (stereo unspecified)	mHTT CaM bind 58.5
COc1ccc(Nc2ncc3c(n2)CCN(Cc2ccc4c(c2)OCCO4)C3)cc1	mHTT CaM bind 61
CSc1nc(C)nc(NC=C(C#N)C(=O)c2ccccc2Cl)n1	none (no result: mHTT CaM bind)
O=C(c1cc2cn(C3CC3)cc2s1)N1CCN(Cc2ccc3c(c2)OCO3)CC1	mHTT CaM bind 63
C#CCSc1ccccc1C(=O)O	none
Cc1ccc(Nc2ccc(NC(=O)c3snnc3C)cc2)nn1	mHTT CaM bind 100
CN(CC(=O)N1N=C(c2cccn2C)CC1c1ccccc1)C(=O)C1CCC1 (stereo unspecified)	mHTT CaM bind 54.6
COc1ccc(S(=O)(=O)Nc2ccc(S(=O)(=O)Nc3cc(C)ccc3C)cc2)cc1OC	none
CC(=O)Nc1nc2n(n1)C(c1ccccc1)C=C(C)N2 (stereo unspecified)	none
CN(C)c1cccc(C(=O)N2CCC(CCOc3cccc(F)c3)CC2)c1	mHTT CaM bind 84
O=C(c1ccccc1Br)N1CCN(c2cccc(Cl)c2)CC1	mHTT CaM bind 64!
O=C(CSc1nccn1-c1ccc([N+](=O)[O-])cc1)Nc1cc(C(F)(F)F)ccc1Cl	mHTT CaM bind 51
CN(C(=O)c1ccc(C(=O)N(C)c2ccc(O)cc2)cc1)c1ccc(O)cc1	none
COc1ccc(-c2[nH]ncc2-c2cnc(C)s2)c(O)c1	none
Cn1nc(CNC(=O)c2ccsc2)c2ccccc21	none
O=C(Nc1c2c(nn1-c1ccc(Cl)cc1)CSC2)c1cccs1	mHTT CaM bind 50
O=C1N=C(N2CCOCC2)S/C1=C/C1=Cc2ccccc2OC1	mHTT CaM bind 52
CC1CN(C(=O)Nc2ccccc2Cl)c2ccccc2O1 (stereo unspecified)	none
CCc1ccccc1NC(=O)c1ccc(F)c(S(=O)(=O)NC2CCCCC2)c1	none
Fc1ccc(N=Cc2ccccc2)cc1	none (no result: mHTT CaM bind)
CC12CC3CC(C)(C1)CC(c1ccc(O)cc1)(C3)C2	mHTT CaM bind 64.9
O=C(NNC(=O)c1ccccc1CO)c1ccc(Cl)c(Cl)c1	none (no result: mHTT CaM bind)
CNS(=O)(=O)c1ccc(C(=O)Nc2ccc(S(N)(=O)=O)cc2)o1	none
COc1ccc(SCC(=O)Nc2nc(-c3cccs3)cs2)cc1	none
Nc1ccc(C(=O)Nc2ccccc2)c(N)c1	mHTT CaM bind 95
Cc1[nH]c2ccccc2c1C(c1ccncc1)N1CCC(C)CC1 (stereo unspecified)	none
COc1ccc(N(CC(=O)Nc2ccc(Oc3ccccc3)cc2)S(C)(=O)=O)cc1OC	mHTT CaM bind 52
CCCN(CC1CC1)c1cc2c(c3c1ccn3C)C1CCC2C1 (stereo unspecified)	mHTT CaM bind 74
Cc1ccc(F)c(NC(=O)c2[nH]c3cc(C)sc3c2CN(C)C)c1	none
COCCN=C1Nc2ccccc2CNC12CCN(S(=O)(=O)c1cccs1)C2 (stereo unspecified)	none
O=C(Nc1cccc(F)c1)N1CCC2(CC1)Nc1ccccc1-n1cccc12	mHTT CaM bind 71
COc1cc(C2C(C#N)=C(N)Oc3n[nH]c(-c4ccc(Cl)c(Cl)c4)c32)ccc1O (stereo unspecified)	mHTT CaM bind 99
COc1ccc(C=C2Oc3cc(OCC(=O)O)ccc3C2=O)cc1	Pf apPOL block 61
O=c1c2ccccc2c(-c2ccccc2)nn1-c1cc(N2CCN(CCO)CC2)ccc1[N+](=O)[O-]	none
O=C1c2ccccc2-c2nn3nnnc3nc21	none (no result: Pf apPOL block)
COc1ccc(CN2CCN(C/C=C/c3ccccc3)CC2)cc1OC	none
Cc1ccc(C2CC(c3ccccc3Cl)Nc3nc(N)nn32)cc1 (stereo unspecified)	mHTT CaM bind 67
O=S(=O)(Nc1nccs1)c1ccc(N=Cc2ccccc2O)cc1	none
Cc1cccc(-n2cnc3cc(C(=O)N4CCc5ccccc54)ccc32)c1	mHTT CaM bind 67
Cc1ccc(C2C(CN3CCOCC3)=C(c3ccccc3)Oc3ccccc32)cc1 (stereo unspecified)	none
O=[N+]([O-])c1ccc(N2CCCCC2)nc1	none
Nc1cc(N)nc(SCC(=O)NCc2ccccc2)n1	none
O=C(C=Cc1ccc2ccccc2n1)c1cccc(O)c1	none
CCNc1cc(N2CCCC(CCC(=O)N3CCN(CC(C)C)CC3)C2)ncn1 (stereo unspecified)	none
O=c1ccc2c(Cl)cc(Cl)c(O)c2[nH]1	none
COc1ccc(C(=O)N2CCCN(Cc3noc(-c4ccccc4)n3)CC2)cc1	none
Cc1ccccc1CNC(=O)C1(C)CCCN(S(=O)(=O)c2ccccc2Cl)C1 (stereo unspecified)	none
C=CCOc1ccccc1/C=C1/C(=O)N(c2ccc(Cl)c(Cl)c2)N=C1C	none
O=C(O)c1cc(-n2cccc2)ccc1Cl	mHTT CaM bind 71.5
O=C(Nc1cccc(F)c1)N1CCC2(CC1)Nc1cc(F)ccc1-n1cccc12	mHTT CaM bind 87
O=C(NCc1ccco1)C1CCN(c2cncnc2N2CCOCC2)CC1	none
CCCN1C(=O)Cc2cc(C(=O)N3CCN(c4ccccc4)CC3)ccc21	mHTT CaM bind 51
COc1ccccc1CNC1CCN(c2ccc(C(=O)NC3CC3)cn2)C1 (stereo unspecified)	none
COc1ccc(NC(c2ccccc2)c2ccncc2)cc1 (stereo unspecified)	none
COc1ccc(C(=O)Nc2c3c(nn2-c2cc(C)cc(C)c2)CSC3)cc1	none
COc1ccc(Br)cc1/C=C1/C(=O)N(c2ccccc2)N=C1C	none
CCC(CC)NC(=O)C1CCN(c2cn[nH]c(=O)c2)CC1	none
O=C(Nc1cc(Cl)ccc1Cl)c1cccc(S(=O)(=O)N2CCCCC2)c1	none
Cc1ccccc1CSCc1ccc(C(=O)O)o1	none
